In PubChem BioAssay (Tox21):
Records with an inconclusive call do not appear. A call without a number means that no potency is given here. Values without a mark were called inactive. Calls of active or inactive are those of the source. Unless noted, calls come from the whole dose curve; as a rule, active = well fitted curve in the direction sought with a large enough effect in the repeat runs; inconclusive = weak or mixed curves; inactive = no such curve, though single readings can be large; an effect the other way counts as inactive or inconclusive. Positions of bridges follow the written chain, without caps; N, C: chain ends. Residues, ends and D or L forms follow the SMILES beside them.

What was measured:
[1] = qHTS assay to identify aromatase inhibitors - cell viability counter screen (AID 743084); settings: MCF-7 aro ERE viability, CellTiter-Fluor, 24 h; series mostly up to 70.3 µM;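 note: cells stimulated with testosterone during compound exposure; nearly all actives have a fitted effect of over 55% in size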
[2] = target: Aryl hydrocarbon receptor (Homo sapiens) (UniProt P35869); assay: qHTS assay to identify small molecule that activate the aryl hydrocarbon receptor (AhR) signaling pathway (AID 743085); settings: HepG2 AhR-luc (HG2L7.5c1), luciferase, 24 h; series mostly up to 70.3 µM; note: nearly all actives have a fitted effect of over 15% in size; note: potency is the fitted concentration of half-maximal effect;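 for activation: HG2L7.5c1 human HepG2 liver cells with stably integrated DRE-driven firefly reporter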
Chain of Aryl hydrocarbon receptor (Homo sapiens) (P35869 whole entry, looked up): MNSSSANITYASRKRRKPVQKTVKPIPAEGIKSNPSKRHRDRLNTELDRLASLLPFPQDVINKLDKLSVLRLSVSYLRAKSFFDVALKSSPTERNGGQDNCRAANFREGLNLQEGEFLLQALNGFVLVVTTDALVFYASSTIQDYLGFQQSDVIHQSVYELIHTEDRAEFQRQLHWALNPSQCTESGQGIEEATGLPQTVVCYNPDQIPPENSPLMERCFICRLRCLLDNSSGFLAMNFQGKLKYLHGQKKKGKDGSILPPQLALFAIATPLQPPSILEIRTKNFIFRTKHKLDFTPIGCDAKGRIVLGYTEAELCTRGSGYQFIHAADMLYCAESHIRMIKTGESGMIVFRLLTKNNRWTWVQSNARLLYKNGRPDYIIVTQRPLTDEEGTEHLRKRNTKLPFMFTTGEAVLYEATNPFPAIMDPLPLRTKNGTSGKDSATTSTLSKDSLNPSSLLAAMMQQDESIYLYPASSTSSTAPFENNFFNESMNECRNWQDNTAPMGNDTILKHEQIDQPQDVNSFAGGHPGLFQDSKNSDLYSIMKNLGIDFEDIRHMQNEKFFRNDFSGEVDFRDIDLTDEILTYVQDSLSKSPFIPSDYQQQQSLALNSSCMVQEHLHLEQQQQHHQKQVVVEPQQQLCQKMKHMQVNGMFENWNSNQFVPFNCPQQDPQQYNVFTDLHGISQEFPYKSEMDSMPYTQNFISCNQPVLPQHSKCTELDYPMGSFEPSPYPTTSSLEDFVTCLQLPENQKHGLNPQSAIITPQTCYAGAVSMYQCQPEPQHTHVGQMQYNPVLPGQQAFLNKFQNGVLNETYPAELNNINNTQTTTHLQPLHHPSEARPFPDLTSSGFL
Procedure, shortened: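 Luminescence (ONE-Glo) from a dioxin-responsive-element luciferase reporter in HG2L7.5c1 HepG2 cells after 24 hr compound exposure at 37C; viability measured by CellTiter-Fluor fluorescence beforehand.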

[3] = qHTS assay to identify small molecule that activate the aryl hydrocarbon receptor (AhR) signaling pathway - cell viability counter screen (AID 743086); settings: HepG2-AhR-luc viability, CellTiter-Fluor, 24 h; series mostly up to 70.3 µM;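 note: HepG2 liver cells carrying the AhR DRE luciferase reporter; nearly all actives have a fitted effect of over 45% in size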
Procedure, shortened: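 Cytotoxicity counter screen: CellTiter-Fluor signal (30 min, 37 C) in 4000 HepG2 cells/well carrying the DRE-luciferase reporter, following 24 h compound exposure at 37 C.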

[4] = target: Peroxisome proliferator-activated receptor gamma (Homo sapiens) (UniProt P37231); assay: qHTS assay to identify small molecule agonists of the peroxisome proliferator-activated receptor gamma (PPARg) signaling pathway (AID 743094; active = well fitted activation curve with a large enough effect in the signal ratio in the repeat runs, not every such curve was filed as active; the % refers to the signal ratio); settings: HEK293H PPARg-UAS-bla, beta-lactamase FRET ratio, 17 h; series mostly up to 57 µM
Chain of Peroxisome proliferator-activated receptor gamma (Homo sapiens) (P37231 whole entry, looked up): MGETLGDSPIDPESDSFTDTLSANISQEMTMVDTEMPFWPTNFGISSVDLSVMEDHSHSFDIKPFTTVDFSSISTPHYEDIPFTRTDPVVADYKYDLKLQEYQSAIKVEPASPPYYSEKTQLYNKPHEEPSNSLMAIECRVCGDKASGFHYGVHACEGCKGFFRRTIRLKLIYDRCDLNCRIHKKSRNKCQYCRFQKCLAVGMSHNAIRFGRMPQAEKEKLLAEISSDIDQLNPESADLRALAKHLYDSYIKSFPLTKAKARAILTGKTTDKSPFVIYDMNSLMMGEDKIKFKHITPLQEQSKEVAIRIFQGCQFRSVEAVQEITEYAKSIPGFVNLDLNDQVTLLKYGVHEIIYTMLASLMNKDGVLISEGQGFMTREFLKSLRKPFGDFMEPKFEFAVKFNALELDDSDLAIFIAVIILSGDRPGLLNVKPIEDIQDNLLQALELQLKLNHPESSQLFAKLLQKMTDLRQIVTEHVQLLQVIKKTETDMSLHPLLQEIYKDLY
Procedure, shortened: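 Compounds dissolved in DMSO were added to PPARg UAS-bla HEK293H cells for 17 h at 37C, and reporter expression was quantified by fluorescence intensity after 1 h with LiveBLAzer B/G FRET substrate.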

[5] = qHTS assay to identify small molecule phospholipidosis (PLD) inducers (AID 1259344; active = well fitted curve in the direction sought with a large enough effect; an effect the other way counts as inactive or inconclusive); settings: HepG2 phospholipidosis, LipidTOX Red imaging, 24 h; series mostly up to 38.3 µM
Procedure, shortened: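 Phospholipidosis is scored by imaging LipidTOX-stained pits in HepG2 cells exposed to compound for 24 h at 37 C; pit counts and integrated intensities per well and per cell serve as outputs.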

Row | Structure (SMILES) | Potency [1] | Potency [2] | Potency [3] | Potency [4] | Potency [5] | PLD induction [5]
1 | CC[C@H](CC[C@@H](C)[C@H]1CC[C@H]2[C@@H]3CC=C4C[C@@H](O)CC[C@]4(C)[C@H]3CC[C@]12C)C(C)C | inactive | inactive | inactive | inactive | inactive | 
2 | Cc1cccc(C)c1N(CCCc1cccnc1)C(=O)C(C)N (centres undefined) | inactive | inactive | inactive | inactive |  | -1.49% [at 1.53 µM]
3 | N[C@H](CCC(=O)O)C(=O)O | inactive | inactive | inactive | inactive |  | 0.563% [at 7.66 µM]
4 | O=C(O)c1ccc(OCCn2ccnc2)cc1 | inactive | inactive | inactive | inactive | inactive | 
5 | O=S(=O)(O)Oc1ccc(C(c2ccc(OS(=O)(=O)O)cc2)c2ccccn2)cc1 | inactive | inactive | inactive | inactive | inactive | 
6 | CO[C@H]1[C@@H](O)[C@H](N)[C@@H](O[C@H]2O[C@H]([C@H](C)N)CC[C@H]2N)[C@H](O)[C@@H]1N(C)C(=O)CN | inactive | inactive | inactive | inactive | inactive | 
7 | O=S(O)CNc1ccc(S(=O)(=O)c2ccc(NCS(=O)O)cc2)cc1 | inactive | inactive | inactive | inactive | inactive | 
8 | NCCCC[C@H](NC(=O)[C@@H]1CCCN1C(=O)[C@@H]1CSSC[C@H](NC(=O)CNC(=O)CNC(=O)CN)C(=O)N[C@@H](Cc2ccc(O)cc2)C(=O)N[C@@H](Cc2ccccc2)C(=O)N[C@@H](CCC(N)=O)C(=O)N[C@@H](CC(N)=O)C(=O)N1)C(=O)NCC(N)=O (H-GGGCYFQNCPKG-NH2; disulfide 4-9) | inactive | inactive | inactive | inactive | inactive | 
9 | CS(=O)(=O)NC(=O)CCC/C=C\C[C@H]1C(=O)C[C@@H](O)[C@@H]1/C=C/[C@H](O)COc1ccccc1 | inactive | inactive | inactive | inactive | inactive | 
10 | O=P(O)(O)OC(Cn1cncn1)(Cn1cncn1)c1ccc(F)cc1F | inactive | inactive | inactive | inactive | inactive | 
11 | CN=C(NC)NCc1ccccc1 | inactive | inactive | inactive | inactive | inactive | 
12 | COc1ccc(CCNCC(O)COc2cccc(C)c2)cc1OC (centres undefined) | inactive | inactive | inactive | inactive | inactive | 
13 | OC[C@H]1O[C@@H](n2cnc3c2NC=NC[C@H]3O)C[C@@H]1O | inactive | inactive | inactive | inactive | inactive | 
14 | NCCCC[C@H](NC(=O)[C@@H]1CCCN1C(=O)[C@@H]1CSSC[C@H](N)C(=O)N[C@@H](Cc2ccccc2)C(=O)N[C@@H](Cc2ccccc2)C(=O)N[C@@H](CCC(N)=O)C(=O)N[C@@H](CC(N)=O)C(=O)N1)C(=O)NCC(N)=O | inactive | inactive | inactive | inactive | inactive | 
15 | Cn1nnnc1SCC1=C(C(=O)O)N2C(=O)[C@@H](NC(=O)[C@H](OC=O)c3ccccc3)[C@H]2SC1 | inactive | inactive | inactive | inactive | inactive | 
16 | O=P(O)(O)OC(CO)CO | inactive | inactive | inactive | inactive | inactive | 
17 | CO[C@H]1C[C@H](O[C@H]2[C@H](C)[C@@H](O[C@@H]3O[C@H](C)C[C@H](N(C)C)[C@H]3OC(C)=O)[C@@H](C)C[C@]3(CO3)C(=O)[C@H](C)[C@@H](OC(C)=O)[C@@H](C)[C@@H](C)OC(=O)[C@@H]2C)O[C@@H](C)[C@@H]1OC(C)=O | inactive | inactive | inactive | inactive | inactive | 
18 | CCCCc1cc2c(=O)c(C(=O)OC)c[nH]c2cc1OCc1ccccc1 | inactive | inactive | inactive | inactive | inactive | 
19 | CC(=O)N[C@@H](CC(=O)N[C@@H](CCC(=O)O)C(=O)O)C(=O)O | inactive | inactive | inactive | inactive | inactive | 
20 | C[N+](C)(CCCCCC[N+](C)(C)C1c2ccccc2-c2ccccc21)C1c2ccccc2-c2ccccc21 | inactive | inactive | inactive | inactive | inactive | 
21 | CCCCCCCCCCCCCCCCSCC(COC)COP(=O)([O-])OCC[N+](C)(C)C (centres undefined) | inactive | inactive | inactive | inactive | inactive | 
22 | O=c1[nH]cnc2[nH]cc(CN3CCCCC3)c12 | inactive | inactive | inactive | inactive |  | 1.92% [at 1.53 µM]
23 | CCNC(=O)[C@@H]1CCCN1C(=O)[C@H](CCCN=C(N)N)NC(=O)[C@H](CC(C)C)NC(=O)[C@@H](CC(C)C)NC(=O)[C@H](Cc1ccc(O)cc1)NC(=O)[C@H](CO)NC(=O)[C@H](Cc1c[nH]c2ccccc12)NC(=O)[C@H](Cc1cnc[nH]1)NC(=O)[C@@H]1CCC(=O)N1 | inactive | inactive | inactive | inactive | inactive | 

Row | Structure (SMILES) | Potency [1] | Potency [2] | Potency [3] | Potency [4] | Potency [5] | PLD induction [5]
24 | O=C(O)[C@@H](O)[C@H](O)[C@H](O)[C@@H](O)C(=O)O (tested in a mixture with another compound) | inactive | inactive | inactive | inactive | inactive | 
25 | Nc1ccn(C[C@@H](CO)OCP(=O)(O)O)c(=O)n1 | inactive | inactive | inactive | inactive |  | -2.23% [at 7.66 µM]
26 | CCCCCCCCCCCCCCCCCC(=O)OCCO | inactive | inactive | inactive | inactive | inactive | 
27 | COC1=C(C(=O)O)N2C(=O)[C@@H](NC(=O)[C@H](N)C3=CCC=CC3)[C@H]2SC1 | inactive | inactive | inactive | inactive | inactive | 
28 | CN1CCc2c(c3ccccc3n2Cc2ccccc2)C1 | inactive | inactive | inactive | inactive | inactive | 
29 | O=C[C@H](O)[C@@H](O)[C@H](O[C@H]1O[C@H](CO)[C@@H](O[C@H]2O[C@H](CO)[C@@H](O)[C@H](O)[C@H]2O)[C@H](O)[C@H]1O)[C@H](O)CO | inactive | inactive | inactive | inactive | inactive | 
30 | CCOC(=O)CCC(=O)O[C@H]1[C@H](O[C@@H]2[C@@H](C)[C@H](O[C@H]3C[C@@](C)(OC)[C@@H](O)[C@H](C)O3)[C@@H](C)C(=O)O[C@H](CC)[C@@](C)(O)[C@H](O)[C@@H](C)C(=O)[C@H](C)C[C@@]2(C)O)O[C@H](C)C[C@@H]1N(C)C | inactive | inactive | inactive | inactive | inactive | 
31 | CC(=O)O[C@H]1C[C@@H]2CC[C@@H]3[C@H](CC[C@@]4(C)[C@H]3C[C@H](N3CC[N+](C)(C)CC3)[C@@H]4OC(C)=O)[C@@]2(C)C[C@@H]1N1CC[N+](C)(C)CC1 | inactive |  | inactive |  | inactive | 
32 | O=C(Nc1ccc(Br)cc1)c1cc(Br)c(Br)s1 | inactive | 16.8 µM (active) |  | inactive | inactive | 
33 | N[C@@H](C(=O)N[C@@H]1C(=O)N2C(C(=O)O)=C(CSc3cn[nH]n3)CS[C@H]12)c1ccc(O)cc1 | inactive | inactive |  | inactive | inactive | 
34 | CS(=O)(=O)Nc1cc2occ(NC=O)c(=O)c2cc1Oc1ccccc1 | inactive | inactive |  | inactive | inactive | 
35 | CC(=O)OC[C@H]1O[C@@H](O[C@H]2[C@H](O)[C@@H](OC(=O)c3ccccc3C(=O)O)[C@H](O)O[C@@H]2COC(C)=O)[C@H](O)[C@@H](OC(=O)c2ccccc2C(=O)O)[C@@H]1O | inactive | inactive |  | inactive |  | 5.14% [at 0.306 µM]
36 | OCC(O)COc1ccc(Cl)cc1 (centres undefined) | inactive | inactive | inactive | inactive | inactive | 
37 | Cn1nnnc1SCC1=C(C(=O)O)N2C(=O)[C@@H](NC(=O)[C@H](O)c3ccccc3)[C@H]2SC1 | inactive |  | inactive | inactive | inactive | 
38 | O=C(Cn1c(=O)sc2ccc(Cl)cc21)N1CCN(CCO)CC1 | inactive | inactive | inactive | inactive |  | 3.19% [at 7.66 µM]
39 | O=P(O)(O)C(O)(Cc1cnc2ccccn12)P(=O)(O)O | inactive |  | inactive | inactive | inactive | 
40 | CN(CC(=O)N1CCOCC1)Cc1c(Cl)cccc1NC(=O)c1ccccc1 | inactive | 13.3 µM (active) |  | inactive | inactive | 
41 | CCCCCCCCCCCCCCCCCCOP(=O)([O-])OC1CC[N+](C)(C)CC1 | inactive | inactive |  | inactive | inactive | 
42 | CCN(CC)c1ccc(N=Nc2ccc(S(=O)(=O)N(C)C)cc2)c(S(=O)(=O)NCC[n+]2ccccc2)c1 | inactive |  | inactive | inactive | inactive | 
43 | CCC(CN)CC(C)CCNCC(O)CNCC(C)CC(CC)CN (centres undefined) | inactive | inactive | inactive | inactive |  | -0.745% [at 7.66 µM]
44 | CN[C@@H]1CCc2[nH]c3ccc(C(N)=O)cc3c2C1 | inactive | inactive | inactive | inactive |  | -1.34% [at 1.53 µM]
45 | COCC1=C(C(=O)OC(C)OC(=O)OC(C)C)N2C(=O)[C@@H](NC(=O)/C(=N\OC)c3csc(N)n3)[C@H]2SC1 (some centres undefined) | inactive | inactive | inactive | inactive | inactive | 
